Screening data from PubChem.
Shown are actives, neighbours in structure and some others; about 2.4% of the full set was active somewhere.
TLR4-MyD88 BLA: inhibitors of human TLR4-MyD88 binding. 200,000 tested, 0.18% active. inhibition, % at 8.4 µM. HeLa CL3-4 TLR4/MyD88 BLA complementation, FRET ratio; in the data active = inhibition above about 25%
Target sequence (O00206 whole entry, looked up): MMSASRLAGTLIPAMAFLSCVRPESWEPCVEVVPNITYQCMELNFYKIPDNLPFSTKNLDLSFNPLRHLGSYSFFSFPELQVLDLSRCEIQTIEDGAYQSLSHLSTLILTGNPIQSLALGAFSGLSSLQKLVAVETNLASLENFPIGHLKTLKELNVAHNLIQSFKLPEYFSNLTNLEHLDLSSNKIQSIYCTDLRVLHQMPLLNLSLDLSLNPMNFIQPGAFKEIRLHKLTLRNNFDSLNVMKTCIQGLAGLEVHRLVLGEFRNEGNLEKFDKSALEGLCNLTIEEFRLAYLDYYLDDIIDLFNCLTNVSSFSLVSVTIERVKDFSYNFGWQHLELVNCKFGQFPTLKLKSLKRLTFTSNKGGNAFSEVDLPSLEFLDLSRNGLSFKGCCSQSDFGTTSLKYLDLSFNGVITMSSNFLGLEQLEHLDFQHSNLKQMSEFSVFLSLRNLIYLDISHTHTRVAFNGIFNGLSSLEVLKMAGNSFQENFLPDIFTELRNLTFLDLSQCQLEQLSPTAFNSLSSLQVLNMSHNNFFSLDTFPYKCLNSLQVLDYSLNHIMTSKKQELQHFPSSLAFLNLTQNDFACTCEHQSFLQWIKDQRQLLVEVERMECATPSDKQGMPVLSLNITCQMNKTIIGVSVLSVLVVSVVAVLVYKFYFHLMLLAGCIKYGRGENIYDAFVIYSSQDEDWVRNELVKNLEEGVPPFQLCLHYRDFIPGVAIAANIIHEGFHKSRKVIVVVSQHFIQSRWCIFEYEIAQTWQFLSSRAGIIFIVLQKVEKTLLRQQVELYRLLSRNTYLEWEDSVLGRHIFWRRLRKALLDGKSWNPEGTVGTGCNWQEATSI
Target sequence (Q99836 whole entry, looked up): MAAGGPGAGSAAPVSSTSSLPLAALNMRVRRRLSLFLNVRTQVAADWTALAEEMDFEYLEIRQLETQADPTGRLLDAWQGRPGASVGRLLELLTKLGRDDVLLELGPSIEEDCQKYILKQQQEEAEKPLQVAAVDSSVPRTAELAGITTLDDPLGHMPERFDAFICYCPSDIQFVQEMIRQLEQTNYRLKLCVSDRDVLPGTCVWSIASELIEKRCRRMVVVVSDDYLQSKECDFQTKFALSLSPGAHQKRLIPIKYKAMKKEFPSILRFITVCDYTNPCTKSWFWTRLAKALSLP
HSF1 inh: HSF1 inhibition; NIH3T3-HGL HSE-luciferase, MG132-induced, luminescence 8 h; stronger effect = lower value; AID 2098; 300,000 tested, 0.77% active; activity change, negative = inhibition, % at 7.5 µM (by protocol);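 active = more than half of replicate wells show activity change below -50%, luminescence cut by over half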;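 note: luciferase reports HSF-1 transcriptional activity via heat shock element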
HSF-1 act: increases HSF-1 driven luciferase reporter signal. NIH3T3-HGL HSF-1 luciferase reporter, MG132, 8 h; 100% = twice DMSO control signal. activation, % at 9 µM. 300,000 tested, 1.7% active. AID 504408;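 active = mean replicate activation of at least 50% with a set share of replicates each reaching 50%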
NOD2 RIPK2 PPI: blocks binding of human NOD2 to RIPK2; O43353; CHO BLA complementation NOD2-RIPK2, CCF4 ratio; inhibition, % at 4.98 µM; 360,000 tested, 0.38% active; AID 624267; in the data active = inhibition above about 21%
TLR9-MyD88 inh: inhibitors of human TLR9-MyD88 binding. Q9NR96+Q99836. CHO BLA complementation TLR9-MyD88, CCF4 FRET ratio. inhibition, % at 4.98 µM. 340,000 tested, 0.21% active. AID 504734;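 active = inhibition above the mean over all tested compounds plus 3 SD, cut at about 21% in these data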
Each line names hits and unclear results; the compound was inactive in the other large screens.

NS(=O)(=O)c1ccc(CCNC(=O)c2ccccc2Cc2ccccc2)cc1	none (no result: TLR4-MyD88 BLA)
COc1ccccc1OCc1ccc(C(=O)NCCN(C)C)o1	none
COc1ccc(OC)c(-c2cc(C(=O)N/N=C/c3ccc(F)cc3)c3ccccc3n2)c1	none (no result: TLR4-MyD88 BLA, TLR9-MyD88 inh)
CN(C)c1ccc(/C=C/C=N/Nc2nc(N3CCOCC3)nc(N3CCOCC3)n2)cc1	HSF-1 act 78.9
Cn1c(N)c(S(=O)(=O)N2CCN(c3cccc(Cl)c3)CC2)c(=O)n(C)c1=O	none (no result: TLR4-MyD88 BLA)
O=C(COC(=O)COc1ccc(Cl)cc1Cl)Nc1cccnc1Cl	HSF-1 act 63
CCc1nn(C(CC)C(=O)NCc2cccc(OC)c2)c(=O)c2cc3occc3n12 (stereo not drawn)	none (no result: TLR4-MyD88 BLA)
COc1ccc(/C=C\C(=O)O[C@@H]2C(O)C(O[C@@H]3OC(C)[C@H](O[C@@H]4OCC(O[C@H]5O[C@H](CO)[C@@H](O)C(O)C5O)C(O)C4O)C(O)C3O)[C@H](OC(=O)[C@]34CCC(C)(C)C[C@@H]3C3=CCC5[C@@]6(C)CC(O)C(O[C@@H]7OC(CO)C(O)[C@H](O)[C@H]7O)[C@@](C)(C(=O)O)C6CC[C@@]5(C)[C@]3(CO)CC4)O[C@H]2C)cc1 (stereo partly drawn)	TLR9-MyD88 inh 24 (no result: TLR4-MyD88 BLA, HSF1 inh, HSF-1 act)
COc1ccc(NC(=O)CCN2CCN(S(=O)(=O)c3ccc(OC)cc3)CC2)cc1	HSF1 inh -91.3
O=C(NCCc1ccccc1)C(c1cccs1)N(C(=O)CCl)c1ccc(Cl)cc1 (stereo not drawn)	HSF1 inh -95.3
COc1ccc(CCNC(=O)c2cccc([N+](=O)[O-])c2)cc1OC	HSF1 inh -87.5 (no result: TLR4-MyD88 BLA)
O=C(COC(=O)c1ccccc1)Nc1cccc(S(=O)(=O)N2CCCCC2)c1	none (no result: TLR4-MyD88 BLA, HSF1 inh, HSF-1 act)
Cc1cccc(NC(=O)c2sc3nc(-c4ccccc4)cn3c2C)n1	none
Cc1ccc(CSc2ncn(-c3ccccc3)n2)cc1	none
O=C(CSc1ccc(Cl)cc1)Nc1cccc(NC(=O)c2ccco2)c1	none
Cn1c(N)nc(N)c(NC=O)c1=O	none (no result: TLR4-MyD88 BLA, HSF1 inh, HSF-1 act, TLR9-MyD88 inh)
COC(=O)c1ccccc1NC(=O)CSc1nc(Nc2ccccc2)nc(N2CCOCC2)n1	HSF-1 act 77 (no result: TLR4-MyD88 BLA)
O=C(O)c1ccc(NC(=O)c2ccccc2NC(=O)c2cccc(Br)c2)cc1	none (no result: TLR4-MyD88 BLA)
NC(=O)c1cc2cc(Br)ccc2oc1=NCc1ccccc1	HSF-1 act 190
CCCNC(=O)c1ccc(COc2ccc(CCC)cc2OC)o1	HSF1 inh -56 (no result: TLR4-MyD88 BLA)
CC(C)c1ccc(NC(=O)c2cccc(Br)c2)cc1	HSF-1 act 78
CCOc1ccc(OCc2cccc(C(=O)O)c2)cc1	HSF1 inh -93 (no result: TLR4-MyD88 BLA)
CC(=O)N(C1=C(O)c2ccccc2C(=O)C1=O)C1CCCCC1	none
COC(=O)c1c(C)oc2ccc(N(C(=O)Oc3ccccc3)S(=O)(=O)c3ccc(Cl)c([N+](=O)[O-])c3)cc12	HSF-1 act 72
CCc1nn(C(CC)C(=O)NCc2cccc(OC)c2OC)c(=O)c2cc3occc3n12 (stereo not drawn)	HSF-1 act 67 (no result: TLR4-MyD88 BLA)
Cc1c(/C=C/C(=O)c2ccccc2)cnn1C	none
CCC(C)NC(=O)c1cn(CC)c2ccc(S(=O)(=O)N3CCCCCC3)cc2c1=O (stereo not drawn)	none (no result: TLR4-MyD88 BLA)
Cc1noc(C)c1NC(=O)N(C)C[C@H]1OCc2cn(nn2)CCCC(=O)N([C@@H](C)CO)C[C@@H]1C	none (no result: TLR4-MyD88 BLA, HSF1 inh, HSF-1 act)
C#CCN(C[C@H]1[C@H](OC(=O)NC2CCCC2)[C@H](OC(=O)NC2CCCC2)C[C@@H](C(=O)OC)[C@H]1C(=O)OC)S(=O)(=O)c1ccc(C)cc1	none (no result: TLR4-MyD88 BLA, HSF1 inh, HSF-1 act)
O=C(Nc1ncc(Cc2ccccc2Cl)s1)C1CCCO1 (stereo not drawn)	HSF-1 act 74.8
O=C(CSc1cccc[n+]1[O-])c1cc2ccccc2o1	HSF-1 act 192
Cc1cnc(NC(=O)CSc2nnc(-c3ccccc3)o2)s1	HSF-1 act 61.2
COc1cccc2cc(C(=O)NCc3ccco3)c(=O)oc12	none
CCOc1ccc(C(=O)N(Cc2ccc(OC)cc2)Cc2cc3cc(OC)ccc3[nH]c2=O)cc1	HSF-1 act 65
O=C(Nc1cccc(S(=O)(=O)N2CCCCC2)c1)C1COc2ccccc2O1 (stereo not drawn)	none (no result: TLR4-MyD88 BLA, HSF1 inh, HSF-1 act)
Cc1nc([N+](=O)[O-])c(Br)n1CC(=O)c1ccccc1	none
c1ccc(-n2ncc3c(NCCCN4CCOCC4)ncnc32)cc1	none
COc1ccc(NC(=O)c2cc(-c3ccccc3Cl)on2)cc1OC	none (no result: TLR4-MyD88 BLA)
CCNC(=O)C1(C)CCCN(Cc2csc3ccccc23)C1 (stereo not drawn)	none (no result: TLR4-MyD88 BLA, HSF1 inh, HSF-1 act, TLR9-MyD88 inh)
Clc1ccccc1CSc1ncn(-c2ccccc2)n1	HSF-1 act 67
Cc1[nH]c2ccccc2c1C(C[N+](=O)[O-])c1cccs1 (stereo not drawn)	HSF1 inh -75
OC(c1ccc2c(c1)OCO2)c1ncc(-c2cccc(C(F)(F)F)c2)[nH]1 (stereo not drawn)	none (no result: TLR4-MyD88 BLA, HSF1 inh, HSF-1 act, TLR9-MyD88 inh)
O=C(Nc1ccc2c(c1)OCO2)c1cnc(Cl)c(Cl)c1	none (no result: TLR4-MyD88 BLA, HSF1 inh, HSF-1 act)
O=C(Cc1ccc(S(=O)(=O)N2CCOCC2)s1)Oc1ccc(F)cc1	none (no result: TLR4-MyD88 BLA)
Cc1cn([C@H]2C[C@H](O)[C@@H](CCC(=O)NCc3ccc(N(C)C)cc3)O2)c(=O)[nH]c1=O	none (no result: TLR4-MyD88 BLA, HSF1 inh, HSF-1 act)
CCOC(=O)c1c(-c2ccc(C)o2)csc1NC(=O)CSc1nncs1	HSF-1 act 95.5, NOD2 RIPK2 PPI 22.4
O=[N+]([O-])c1cccc(-c2nc(-c3ccccn3)no2)c1	HSF-1 act 53.6 (no result: TLR4-MyD88 BLA)
O=C(CCC1CCCN(C(=O)c2cc3ccccc3o2)C1)NCc1ccc(F)c(F)c1 (stereo not drawn)	HSF-1 act 52.0 (no result: TLR4-MyD88 BLA)
CCOc1ccc(/C=N/NC(=O)C(O)c2ccccc2)c(O)c1 (stereo not drawn)	HSF1 inh -82 (no result: TLR4-MyD88 BLA)
Cc1ccsc1C(=O)OCc1csc(-c2ccccc2)n1	HSF-1 act 59
CCOC(=O)[C@]12CCC=C1N(Cc1ccco1)C(=O)[C@H](CC(=O)NCc1cccs1)C2	none (no result: TLR4-MyD88 BLA, HSF1 inh, HSF-1 act, TLR9-MyD88 inh)
CCc1cccc(CC)c1NC(=O)/C(C#N)=C/c1ccccc1C(F)(F)F	HSF-1 act 83.1
C/C(=N\NC(=O)c1cccc(N/N=C(\C)c2ccco2)c1)c1ccco1	none
CCOc1ccc(C(=O)NCc2ccncc2)cc1OCC	HSF1 inh -61
CCOC(=O)N1CCN(C(=O)c2ccc3c(=O)n(-c4ccc(OC)cc4OC)c(=S)[nH]c3c2)CC1	none
C/C(=N\NC(=O)c1cccc(N/N=C(\C)c2cc(O)ccc2O)c1)c1cc(O)ccc1O	HSF-1 act 64
CCOC(=O)C(CC)Sc1ccc2nnc(-c3cccnc3)n2n1 (stereo not drawn)	HSF1 inh -72
O=C(/C=C\Nc1ccc2c(c1)OCO2)c1ccccn1	HSF1 inh -72
N#Cc1nc(-c2ccco2)oc1N1CCN(Cc2ccccc2)CC1	HSF1 inh -80
CC(=O)Nc1ccc(S(=O)(=O)Nc2c(NC3CCCCC3)c3ccccc3oc2=O)cc1	none (no result: TLR4-MyD88 BLA)
CCOc1ccccc1CNC(=O)Cn1ccc2cc(S(=O)(=O)N3CCC(C)CC3)ccc21	none (no result: TLR4-MyD88 BLA)
Cc1ccc(NC(=O)c2cc(N3C(=O)C=CC3=O)ccc2Cl)cc1C	HSF-1 act 60
O=C(C1CCN(S(=O)(=O)c2ccccc2F)CC1)N1CCCC1	none (no result: TLR4-MyD88 BLA, HSF1 inh, HSF-1 act)
CCc1nnc(NC(=O)CSc2ccc(-c3nc4ccc(C)cc4[nH]3)cn2)s1	HSF-1 act 68.4
Cc1ccc(OCCNC(=O)CNC(=O)c2ccc(Cl)c([N+](=O)[O-])c2)cc1	none (no result: TLR4-MyD88 BLA, HSF1 inh, HSF-1 act)
